# Source: PubChem BioAssay (National Center for Advancing Translational Sciences (NCATS))
# Six1-Eya2 blk = blocks human Six1 binding to Eya2; AlphaScreen GST-Six1/His-Eya2 binding, biochemical; hits give low values; activity change, % (test concentration not listed); 360,000 tested, 0.56% active; AID 651725; in the data active = activity change below about -65%; inconclusive = mostly about -30% to -63%; note: % is set by controls: 0 for no effect and ±100 for the full control effect
# Target sequence (O00167 whole entry, looked up): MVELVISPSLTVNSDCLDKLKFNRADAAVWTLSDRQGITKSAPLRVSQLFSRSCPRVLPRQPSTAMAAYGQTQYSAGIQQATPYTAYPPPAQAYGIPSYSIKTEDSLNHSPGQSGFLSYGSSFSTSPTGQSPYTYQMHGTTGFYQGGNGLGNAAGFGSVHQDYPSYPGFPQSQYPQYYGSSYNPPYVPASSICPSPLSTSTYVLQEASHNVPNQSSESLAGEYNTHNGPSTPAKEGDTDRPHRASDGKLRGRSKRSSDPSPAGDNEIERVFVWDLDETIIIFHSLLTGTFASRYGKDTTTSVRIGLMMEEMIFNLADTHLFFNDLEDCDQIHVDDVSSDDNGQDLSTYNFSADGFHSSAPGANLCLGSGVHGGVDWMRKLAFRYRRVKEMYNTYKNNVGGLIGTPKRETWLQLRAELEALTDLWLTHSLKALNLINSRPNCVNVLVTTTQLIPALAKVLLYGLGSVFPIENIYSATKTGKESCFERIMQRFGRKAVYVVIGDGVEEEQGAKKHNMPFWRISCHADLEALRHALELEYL
# Target sequence (Q15475 whole entry, looked up): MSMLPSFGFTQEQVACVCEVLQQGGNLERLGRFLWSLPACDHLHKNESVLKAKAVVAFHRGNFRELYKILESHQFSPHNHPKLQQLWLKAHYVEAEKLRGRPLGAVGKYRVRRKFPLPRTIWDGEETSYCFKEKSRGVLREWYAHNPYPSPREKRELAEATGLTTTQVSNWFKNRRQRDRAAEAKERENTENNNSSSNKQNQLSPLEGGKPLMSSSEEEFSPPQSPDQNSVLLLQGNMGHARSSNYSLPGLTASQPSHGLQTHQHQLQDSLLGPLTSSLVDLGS
#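 Compounds are tested against tagged Six1 and Eya2 proteins bridged by glutathione donor and nickel acceptor beads; after a one-hour incubation at 37 °C without light, AlphaScreen emission is recorded.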
# BAZ2B block = BAZ2B (human) inhibition | Q9UIF8 | 360,000 tested, 4.4% active | AlphaScreen BAZ2B-H3K14Ac peptide displacement | Potency, µM (highest dose often 114 µM), for inactives: top-dose activity change, negative = inhibition, most hits filed as inhibitors; note: potency is the fitted concentration of half-maximal effect; % is set by controls: 0 for no effect and ±100 for the full control effect; nearly all actives have a fitted effect of over 60% in size
#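 Complex of BAZ2B and biotin-H3K14Ac (50 nM apiece) forms over 30 min at RT, then faces library compounds up to 110 uM for another 30 min; AlphaScreen beads added, 20 min dark incubation, luminescence read.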
# JMJD2A Tudor = inhibitors of human JMJD2A Tudor domain; Potency, µM (doses to about 114 µM), without a hit: top-dose activity change, negative = inhibition, hits mostly inhibitors; AlphaScreen JMJD2A-Tudor / H3K4me3 peptide binding; O75164; 390,000 tested, 4.4% active; note: potency is the fitted concentration of half-maximal effect; % is set by controls: 0 for no effect and ±100 for the full control effect; nearly all actives have a fitted effect of over 50% in size
# HP1b chromo inh = blocks HP1-beta chromodomain binding to methylated histone tails. Potency, µM (top dose mostly 114 µM), for inactives: top-dose activity change, negative = inhibition, usual class: inhibitors. AlphaScreen HP1-beta / biotin-H3K9me3 peptide binding. AID 540317. 390,000 tested, 0.56% active; note: potency is the fitted concentration of half-maximal effect; nearly all actives have a fitted effect of over 70% in size
#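 HP1-beta protein (50 nM final) preincubated 30 min at room temperature with biotinylated H3(1-18)K9me3 peptide (50 nM) in PBS pH 7.4, 0.01% Tween-20, then compound added for 30 min. AlphaScreen streptavidin donor/nickel chelate acceptor beads (10 ug/mL final), 30 min dark, luminescence read.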
# G9a inh = blocks human histone lysine methyltransferase G9a; Potency, µM (top dose mostly 102 µM), without a hit: at the highest dose activity, negative = inhibition, hits mostly inhibitors; AID 504332; 350,000 tested, 8.8% active; G9a H3K9 monomethylation, AlphaScreen, 2 h; Q96KQ7; note: potency is the fitted concentration of half-maximal effect; % is set by controls: 0 for no effect and ±100 for the full control effect; nearly all actives have a fitted effect of over 75% in size
#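 Signal arises when biotinylated H3K9 peptide, once monomethylated, bridges streptavidin donor and antibody-captured acceptor beads. Enzyme at 20 nM was preincubated 15 min with test compounds; peptide 500 nM and SAM 20 uM then reacted for 2 h.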
# CtBP-E1A blk = blocks the CtBP interaction with E1A. AlphaScreen GST-E1A/His-CtBP binding, 1536-well; hits give low values. 340,000 tested, 0.49% active. activity change, % (test concentration not listed). AID 651724; in the data active = activity change below about -65%; inconclusive = mostly about -30% to -63%; note: % is set by controls: 0 for no effect and ±100 for the full control effect
#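 AlphaScreen with 125 nM GST-E1A and 125 nM His-CtBP (5X stocks) in Tris pH 8.0, 300 mM NaCl, BSA, Tween 20, TCEP. Compounds preincubated 2 h at 37 deg C, then glutathione donor/nickel acceptor beads added for 1 h at 37 deg C in dark.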
# The depositor's hits bear a star; u = inconclusive; x = not tested or not shown; [ ] = another dose, or the depositor's remark. An excerpt weighted towards active compounds, which were near 10% of everything screened. Unless noted, calls come from the whole dose curve; as a rule, active = well fitted inhibition curve with a large enough effect; inconclusive = small, poorly fitted or top-dose-only effect; inactive = no such curve, though single readings can be large or run the other way.
SMILES,Six1-Eya2 blk,BAZ2B block,JMJD2A Tudor,HP1b chromo inh,G9a inh,CtBP-E1A blk
Cc1cccn2c(=O)c3cc(C#N)c(=O)n(-c4nnc(SCc5ccc(F)cc5)s4)c3nc12,x,7.3%,1.3%,86.9%,33.0%[59 µM],x
Cn1c(N=NC(=O)c2ccccc2)c(O)c2ccccc21,u,22.4µM*,31.6µM*,31.6µM*,u,u
O=C(C[n+]1cccc2ccccc21)c1ccccc1,0.8,11.0%,1.4%[57.1 µM],47.3%,44.7µM*,0.6
O=C(Nn1c(-c2ccncc2)nc2ccccc2c1=O)c1ccccc1Br,-15.4,-4.0%,-13.2%,9.9%,50.1µM*,-10.4
COc1ccc(S(=O)(=O)N2CCN(Cc3cccc([N+](=O)[O-])c3)CC2)cc1,-16.5,x,20µM*,u,x,-1.1
O=C(NC(=S)Nc1ncc(Br)cc1Br)c1cncc(Br)c1,-2.6,-2.2%,50.1µM*,21.2%,1.6%[59 µM],2.5
COc1cc(NC(=O)c2ccnc(N)c2)cc(C(=O)Nc2cccc(C(F)(F)F)c2)c1,-8.1,50.1µM*,u,-8.2%,-11.0%[12.7 µM],0.5
COc1ccc(CNC(=O)[C@H](C)NC(=O)[C@@H]2Cc3ccccc3CN2)cc1,7.0,u,-9.1%,19.4%,70.8µM*,5.1
Cn1c(-c2cccc3ccccc23)n[nH]c1=S,2.9,-5.4%,20µM*,20.5%,5.01µM*,8.0
O=c1c2cc3c(cc2[nH]c(=S)n1CCN1CCOCC1)OCO3,2.0,u,35.5µM*,22.1%,u,0.6
COc1cccc(/C=C2/SC(=S)N(CCC(=O)N3CCOCC3)C2=O)c1,-9.5,0.8%,56.2µM*,-5.1%,u,14.7
CCOC(=O)C1CCCN(Cc2cccc(Cl)c2)C1 (configuration not stated),3.3,u,2.82µM*,u,8.91µM*,9.3
O=C(COc1ccccc1)NC1CCSc2ccccc21 (configuration not stated),-11.0,-5.3%,-4.6%,29.1%,6.31µM*,5.3
COc1ccccc1NS(=O)(=O)c1ccc(NN=C2CCCCC2)c([N+](=O)[O-])c1,u,8.91µM*,u,u,25.1µM*,1.1
CC1(C)Cc2c(ccc3ccccc23)/C(=C/C#N)N1,u,-11.9%,u,-10.7%,50.1µM*,-25.1
Cc1ccccc1NC1=C(Cl)C(=O)N(C2CCCCC2)C1=O,11.0,-2.4%,-1.3%,40.8%,36.3%[59 µM],0.0
O=C(Oc1ccc(-c2cnc3ccccc3n2)cc1)c1cc([N+](=O)[O-])ccc1Cl,-4.4,-11.9%,-4.5%,16.1%,28.2µM*,4.0
O=[N+]([O-])c1ccc(N=NNc2ccccc2)cc1,-14.9,28.2µM*,25.1µM*,u,22.4µM*,-10.8
Cc1ccc(S(=O)(=O)c2nc(-c3cccs3)oc2SCC(N)=O)cc1,-3.1,2.0%,-25.7%,27.0%,u,-14.6
COc1ccc(C(=O)N2CCC(C(=O)N3CCN(c4ccccc4)CC3)CC2)cc1,-0.6,x,-5.9%,22.2%,x,4.7
CCOC(=O)Nc1ccc2c(c1)N(C(=O)CN(CC)CC)c1ccccc1CC2,5.6,2.7%,-11.2%,15.2%,x,6.6
Cc1cccc(N(CC(=O)O)CC(=O)O)c1,0.5,-31.3%,-35.5%,1.2%,11.2µM*,0.0
COc1cc2nc(CN(C)Cc3nc4ccccc4c(=O)[nH]3)[nH]c(=O)c2cc1OC,-66.2*,70.3%,-2.1%,37.3%,35.9%[12.7 µM],-66.3*
Cc1ccc2oc(-c3ccc(C)c(NC(=O)C(C)(C)Oc4ccc(Cl)cc4)c3)nc2c1,x,-8.4%,-12.7%,17.9%,-1.4%[59 µM],x
Cc1cc(NS(=O)(=O)c2ccc(NC(=O)COc3ccc(Cl)cc3)cc2)nc(C)n1,x,-3.9%,-11.1%,20.4%,u,x
SMILES,Six1-Eya2 blk,BAZ2B block,JMJD2A Tudor,HP1b chromo inh,G9a inh,CtBP-E1A blk
CN(C)c1ccc(CNC(=O)c2cc3ccccn3n2)cc1,x,u,u,-11.7%,15.8µM*,x
CCOc1cc(Br)cc(/C=C2\SC(=Nc3ccccc3)NC2=O)c1O,-7.4,-37.0%,-31.0%,11.6%,x,x
O=c1cc(-c2ccccc2)cc(-c2ccccc2)n1O,-22.4,35.5µM*,50.1µM*,6.7%,14.5%[12.7 µM],u
N[C@@H](C(=O)O)[C@@H](CC(=O)O)c1ccc(Cl)cc1,x,x,x,x,19.9%[59 µM],x
C=CCc1ccc(OCCOCCNCCOC)c(OC)c1,-7.4,-10.2%,-21.9%,27.3%,-3.4%,-0.9
Cc1ccccc1N=Nc1c(O)[nH]c2ccccc12,5.2,x,u,-5.1%,x,1.9
CCCn1c(SCc2nc(-c3ccccc3OCC)no2)nnc1-c1ccc(Cl)cc1,x,-3.4%,-16.3%,26.5%,-41.7%[59 µM],x
S=C(Nc1ccccn1)NC1CCCCC1,-2.5,u,-14.2%,17.3%,-125.4%[12.7 µM],-5.3
CCOc1ccc(CNC(=O)C2=Cc3cccc(OC)c3OC2)cc1,x,-17.8%,-21.7%,15.9%[57 µM],11.4%[59 µM],x
CCN1C(=O)/C(=C/c2ccc(N3CCCC3)cc2)NC1=S,u,25.1µM*,u,u,3.16µM*,-23.6
CCCC/C=C/[C@H](c1ccccc1)[C@H](CO)Cc1ccc2ccccc2c1,x,x,51.7%,94.9%,x,x
COC(=O)C1C(c2ccc(OC)c(OC)c2)NC(c2ccc(OC)c(OC)c2)C(C(=O)OC)S1(=O)=O (configuration not stated),0.9,-3.9%,-14.7%,9.7%,-45.3%[59 µM],0.8
Cc1ccc([N+](=O)[O-])c(OCCN2CCC(Cc3ccccc3)CC2)c1,-21.0,22.4µM*,3.16µM*,u,u,-0.5
COc1cc(C(C(=O)NCC2CCCO2)N(C(=O)Cn2nnc3ccccc32)c2ccc(C(C)=O)cc2)ccc1O (configuration not stated),10.0,-0.2%,-12.9%,19.3%,u,0.6
Cc1ccc(Cl)cc1N1CCN(S(=O)(=O)c2cn(C)c(C)n2)CC1,x,-22.3%,56.2µM*,6.6%[57 µM],0.7%[59 µM],x
Cc1c(C(=O)NCCn2ccc3ccccc32)cccc1[N+](=O)[O-],-1.7,x,-18.1%,24.5%,-43.0%,0.0
COC(=O)C1=C[C@@H](C(=O)OC)[C@@H]2C3=C(C(=O)[C@]2(C)NC(=O)c2ccccc2)[C@H](C)[C@@H]2C(=O)NC(=O)[C@@H]2[C@@H]3C1,x,x,-15.2%,6.0%,x,x
COc1cccc(OCCNc2cc(N3CCCCC3)ccc2[N+](=O)[O-])c1,0.0,u,u,-29.5%,x,-3.8
C=CCOc1ccc(C=NNc2ccc(S(=O)(=O)Nc3ccccc3C(=O)O)cc2[N+](=O)[O-])cc1OC,-7.8,x,15.8µM*,u,x,-14.8
Cc1ccc(NC(=O)c2ccc(CSc3nnc(-c4ccncc4)n3C)cc2)cc1,15.3,-35.8%,-10.4%,26.2%,10.1%,2.4
Cc1ccc2nc(SCC(=O)O)nc(C)c2c1,1.5,14.2%,-12.8%,23.8%,-40.6%[2.33 µM],4.0
CN(C)S(=O)(=O)c1cccc(C(=O)NC(=S)N(CCC#N)Cc2cccnc2)c1,0.4,9.6%,-21.1%,25.1%,84.1%[59 µM],-6.9
OC1CCN(Cc2ccc3ccccc3c2)CC1,0.8,u,3.55µM*,u,11.2µM*,9.2
